# PubChem BioAssay AID624483 (NMMLSC, 2012)
# About 11,000 (3.1%) of roughly 360,000 compounds were called active. About 2% were inconclusive and are not listed. For the sample, actives were picked, then their nearest neighbours and some compounds at random. Unmarked numbers belong to inactive results. No stated cut-off is given here; in the data, active means fluorescence intensity above about 16000; inconclusive means no clear call, values can overlap the other calls; inactive means below that.
# Assay: counter-screen for toxin protease inhibitors: compound fluorescence, primary screen, artefact control for toxin protease inhibitor project, biochemical, multiplex microsphere, HTS (AID 624483)
# Conditions: compound autofluorescence counterscreen, microsphere flow cytometry; stronger effect = higher value
row,SMILES,fluorescence intensity
1,CCN(CC)C(=O)CSC1c2ccccc2C(=O)N1c1ccccc1 (stereo not given),23100 (active)
2,CCc1nc2ccccc2c(C(=O)NCc2ccc(OC)cc2)c1C,4980
3,CCOc1cccc(OCCCOc2cccc3cccnc23)c1,2100
4,Cc1nn(-c2ccccc2)c(C)c1NC(=O)CCl,2020
5,FC(F)(F)COc1nc(N2CCCCC2)nc(N2CCNCC2)n1,2450
6,CC(O)(c1cccc(F)c1)c1nc(-c2ccc3c(c2)OCO3)cs1 (stereo not given),3850
7,CC(=O)NS(=O)(=O)c1ccc(NC(=S)NC(=O)C(C)(C)C)cc1,24700 (active)
8,CCC(C)[C@H](NC(=O)N1c2ccccc2NC(=O)[C@@H]1C(C)C)C(=O)N[C@@H](Cc1ccccc1)C(=O)O (stereo not given in full),3920
9,C(=N/N1CCN(c2ccccc2)CC1)/c1cccs1,23100 (active)
10,COC(=O)c1ccc(NC(=O)c2ccccc2NS(=O)(=O)c2ccccc2)cc1,20200 (active)
11,Cc1cc(C)cc(Oc2nc3c(C)cccn3c(=O)c2/C=C(\C#N)C(=O)NC2CCS(=O)(=O)C2)c1 (stereo not given),2120
12,CCOC(=O)c1nnn(-c2nonc2OC)c1-c1ccccc1,20500 (active)
13,Cc1ccccc1CN1C(=O)c2ccccc2Sc2ccc(C(=O)NCCCN3CCOCC3)cc21,4180
14,COc1ccc(OC)c(CN2C(=O)CCC2(C)C(=O)NC2CCCCCC2)c1 (stereo not given),23000 (active)
15,CN(C)CCNC(=O)Nc1cccc(Cl)c1Cl,2400
16,CCOC(=O)Cc1csc(NC(=O)CSc2nnc(-c3cccnc3)n2Cc2ccco2)n1,4600
17,COc1cc(C(O)c2nc(-c3cnn(C)c3)cs2)ccc1F (stereo not given),3800
18,Cc1nccn1-c1ccc(NC(=O)[C@H]2O[C@@H](n3cnc4c(N)ncnc43)[C@H](O)[C@@H]2O)cc1,5940
19,O=C1CCCc2c1[nH]c1ccc(Br)cc21,10300
20,CCn1c(SCC(=O)Nc2cc(C)c(Cl)cc2OC)nnc1-c1ccco1,5870
21,CCCNC(=O)c1cc(C2CCCCN2S(=O)(=O)c2cn(C)cn2)on1 (stereo not given),3300
22,Cc1ccc(C(=O)Nc2nnc(-c3ccncc3)s2)o1,20300 (active)
23,COC(=O)c1ccc2c(c1)S(=O)(=O)NC2C (stereo not given),5730
24,Cc1cc(Cl)nc(NC(=O)Nc2cccc(Cl)c2)n1,3440

row,SMILES,fluorescence intensity
1,COc1ccc(CC(=O)NCc2nnc(SCC(=O)Nc3nccs3)n2C)cc1,4710
2,O=C1CCC(=O)N1CCC(=O)N(C(=O)NC1CCCCC1)C1CCCCC1,3950
3,COCCCn1c(Cc2csc(Nc3cccc(Cl)c3)n2)nnc1SCC(=O)OC1CCCCC1,3010
4,C=C(C)Cn1c(N2CCCC2)nc2c1c(=O)[nH]c(=O)n2C,5030
5,CC1(C(=O)Nc2ccc3c(c2)OCCO3)CCN1C(=O)Cc1cc(F)ccc1F (stereo not given),3870
6,O=C1Nc2ccccc2NC(c2ccc3c(c2)OCO3)=C1N(Cc1ccc(F)cc1)C(=O)c1ccco1,5250
7,COc1ccccc1N1CCN(C(=O)c2cc(-c3ccc(Cl)c(Cl)c3)on2)CC1,16600 (active)
8,COc1ccc(C(=O)CCC(=O)Nc2cccnc2)c(OC)c1,5960
9,CCN(CC)C(=O)CSc1nnc(-c2cnccn2)n1-c1ccc(C)cc1,23200 (active)
10,CC(=O)N1CCN(CC(c2ccccc2)c2ccccc2)CC1,3040
11,OC(c1nnc(-c2ccccc2)o1)c1cccs1 (stereo not given),4160
12,Cc1noc(C)c1C(=O)NCCc1ccc(S(N)(=O)=O)cc1,4000
13,CCOC(=O)C1CCN(c2ncnc3c2oc2ccc(Br)cc23)CC1,22700 (active)
14,CC(C)NC(=O)CSc1nnc(COc2ccccc2Cl)o1,4480
15,COc1ccc(NC(=O)C2Cc3c(-c4cccc(NC(C)=O)c4)ccnc3O2)cc1OC (stereo not given),3970
16,COc1ccc(S(=O)(=O)Nc2cc(C)on2)cc1NC(C)=O,4100
17,CCCNC(=O)C1(C)CCCN(C(=O)c2cccc(OC(C)=O)c2C)C1 (stereo not given),2790
18,CCCCCCNC(=O)CSc1nccn1Cc1ccccc1,9260
19,CCOC(=O)C1=CC[C@@H](c2ccncc2)N(S(=O)(=O)c2ccc(C)cc2)C1,6280
20,CCCCCOC(=O)C1=C(C)Nc2nnnn2C1c1ccc(OC)c(OC)c1OC (stereo not given),21200 (active)
21,COC(=O)c1ccc(C(=O)OC)c(NC(=S)N2CCN(c3cc(Cl)ccc3C)CC2)c1,2510
22,CCOc1ccc(-c2nnn(CC(=O)N3CCN(c4ccc(F)cc4)CC3)n2)cc1OCC,6120
23,CCOc1ccc(NC(=O)N(CC(C)C)CC(C)C)cc1,20300 (active)
24,CCC(CC)C(=O)N1CCN(c2cccc(C)c2C)CC1,2200

row,SMILES,fluorescence intensity
1,CCOC(=O)C1C(=O)NC(N2CCN(c3ccccc3)CC2)=NC1c1ccco1 (stereo not given),23400 (active)
2,COc1ccccc1C(=O)c1ccccc1C(=O)c1ccccc1,4030
3,Cc1ccc(Nc2c(F)c(F)c(F)c(F)c2C(=O)O)c(C)c1,3820
4,CC1CCc2c(sc3nc4n(c(=O)c23)CCS4)C1 (stereo not given),8310
5,O=S1(=O)CC(N2CCN(c3ccccn3)CC2)CN1Cc1ccc(F)cc1 (stereo not given),5970
6,CCCCOC(=O)NCN1C(=O)C2C3C=CC(C3)C2C1=O (stereo not given),3370
7,CCOc1ccc(NC(=O)CCNC(=O)c2ccc(Br)cc2)cc1,3030
8,CCOn1c(SC(C)C)nc2ccccc2c1=O,10100
9,CC(C)CCNC(=O)CCNS(=O)(=O)c1ccc(Cl)cc1,19700 (active)
10,CCCN1C(=O)C(NC(C)=O)c2cc(OC)ccc21 (stereo not given),2550
11,CCc1nc2c(OCC(N)=O)cccn2c1N(C)C(=O)c1ccc(OC)cc1,3440
12,CC1(C)OC(=O)C2=C(C[C@@H](C3CC3)O[C@H]2c2ccc(Cl)cc2)O1,5960
13,CCCCC[C@H](C)N1C[C@@H](COCc2ccccc2)Oc2cc(N3CCC[C@@H]3CO)ccc2S1(=O)=O,5890
14,CCOc1cc(C)c(Cl)cc1S(=O)(=O)n1nnc2ccccc21,10500
15,CC1=NNC(=O)C1CC(=O)N/N=C/c1ccncc1 (stereo not given),4920
16,Cc1ccc(C(NC(=O)C2CCN(CCOc3ccc(Cl)cc3Cl)CC2)c2ccccn2)cc1 (stereo not given),3690
17,Clc1ccc(CSc2nnc([C@@H]3CCCN3)o2)cc1,6580
18,CCOc1cnc(-c2c(-c3ccccc3Cl)noc2C)o1,2480
19,COC(=O)c1nc(NC(=O)c2ccc(Cl)cc2)n[nH]1,12500
20,CC1CCN(S(=O)(=O)c2ccc(S(=O)(=O)NCc3cccnc3)cc2)CC1,4180
21,CC(C)C[C@@H](COCc1ccc(Cl)cc1)N1CCN(C(=O)c2ccc(Cl)cc2Cl)CCC1=O,4700
22,c1ccc2cc3[nH]c(CN4CCCCC4)nc3cc2c1,5430
23,COC(=O)C1=C(C(=O)c2ccc(C)cc2)C(c2ccccc2)n2nnnc2N1 (stereo not given),2650
24,CC1(C(=O)NS(=O)(=O)Cc2cccc(Cl)c2)CCN1C(=O)Cc1ccc(Cl)cc1Cl (stereo not given),3610

row,SMILES,fluorescence intensity
1,Cc1ccc(-c2noc(CN3CCN(Cc4ccccc4)CC3)n2)cc1,23500 (active)
2,C[C@@H]1CN([C@@H](C)CO)C(=O)c2cc(Br)cnc2O[C@H]1CN(C)Cc1ccc(-c2ccccc2)cc1,2930
3,Cc1cccnc1C(NC(=O)C1CCN(Cc2ccc(Cl)c(Cl)c2)CC1)c1ccc(Cl)cc1 (stereo not given),3480
4,CCNC(=O)C1(C)CCCN(C(=O)c2ccc3ccccc3n2)C1 (stereo not given),2790
5,CS(=O)(=O)/C(C#N)=C/c1cccn1S(=O)(=O)c1ccc([N+](=O)[O-])cc1,5100
6,CC(C)(C)NS(=O)(=O)c1ccc(NC(=O)NC2CCCCC2)cc1,17000 (active)
7,Cc1onc(-c2ccccc2)c1-c1nnc(COC(=O)c2ccc(N(C)C)cc2)o1,3380
8,CC(CC(=O)Nc1ccc(F)cc1F)S(=O)(=O)c1ccc2c(c1)NC(=O)CO2 (stereo not given),6050
9,Cc1cc(-c2ccccc2)nc(N2CCC(C(=O)NC34CC5CC(CC(C5)C3)C4)CC2)n1,3890
10,Cc1cc(S(=O)(=O)NCC(C)C)ccc1OCC(=O)NC1CC1,5980
11,CN1C(=O)[C@H]2[C@@H](/C=C/c3ccccc3)N3C(=O)CN(Cc4ccc(-c5ccccc5)cc4)C(=O)[C@@]3(C)[C@H]2C1=O,3800
12,O=S1(=O)CC(N2CCN(CCO)CC2)CN1C1CCCC1 (stereo not given),5290
13,Cc1cccc(CCNS(=O)(=O)c2ccc(S(=O)(=O)NC3CCCC3)cc2)c1,23700 (active)
14,Cc1ccc2nc(-c3ccccc3)c(CC3CCCCC3)n2c1,8550
15,COc1ccc(NC(=O)CCC(=O)Nc2nnc(C3CCCCC3)s2)cc1,5270
16,Cc1ccc(-n2c(CNc3ccc(F)cc3)nnc2SCC(=O)N2CCOCC2)cc1,4740
17,CCCCC(=O)N(C)c1c(CC)nc2c(OCc3ccc(S(C)(=O)=O)cc3)cccn12,4320
18,COc1ccc(-c2csc(C(O)c3cccc(Cl)c3)n2)cn1 (stereo not given),3880
19,Cc1ccc(S(=O)(=O)NCc2nc3ccccc3c(=O)n2N)cc1,23000 (active)
20,COC(=O)c1ccc2nc(-c3cccc(Br)c3)c(Cc3ccccc3C(F)(F)F)n2c1,5960
21,CCCCc1cc(=O)oc2cc(C)cc(OCc3nn[nH]n3)c12,2630
22,CCOC(=O)C1(S(=O)(=O)c2ccccc2)CCN(Cc2ccccc2)CC1,25000 (active)
23,O=C(Nc1ccccn1)C1CCN(S(=O)(=O)c2ccc3c(c2)OCCO3)CC1,4090
